PubChem BioAssay AID1159580 (chemical genetic matrix, 2015)
Values joined by “and” are separate entries in the source; they are usually repeats but may differ in a detail not shown here. Equal values may be shown once. Screen size: about 5,500 compounds; about 2,000 (36%) were called active. Another 18% or so got no clear call; they are omitted. No stated cut-off is given here; in the data, active means normalized growth mostly below about 0.91 (no sharp cut-off); inconclusive means no clear call, values can overlap the other calls; inactive means mostly above about 0.92. The list shows a part of the results.

Experiment: chemical genetic growth profiling, strain panel (AID 1159580);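 further: tested at 20 µM; growth read once vehicle control cultures reached saturation at 30 °C; 1 = growth at the plate median or of vehicle wells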
Details: growth OD

Measured: normalized growth

CC1COc2c(N3CCN(C)CC3)c(F)cc3c(=O)c(C(=O)O)cn1c23 (stereo not drawn)
inactive: S. cerevisiae deletion strains, locus YJR066W, strain TOR1, stronger effect = lower value 0.948 | S. cerevisiae deletion strains, locus YKL009W, strain mrt4, stronger effect = lower value 1.03 | S. cerevisiae deletion strains, locus YKL068W, stronger effect = lower value 1.02 | S. cerevisiae deletion strains, locus YKL085W, strain MDH1 (second series), stronger effect = lower value 1 | S. cerevisiae deletion strains, locus YKL085W, strain MDH1, stronger effect = lower value 1 | S. cerevisiae deletion strains, locus YKL160W, strain elf1, stronger effect = lower value 0.971 | S. cerevisiae deletion strains, locus YKL190W, strain CNB1, stronger effect = lower value 1.01 | S. cerevisiae deletion strains, locus YKR001C, strain vps1, stronger effect = lower value 1.03 | S. cerevisiae deletion strains, locus YKR026C, strain gcn3, stronger effect = lower value 0.988 | S. cerevisiae deletion strains, locus YKR091W, strain srl3, stronger effect = lower value 0.984 | S. cerevisiae deletion strains, locus YLL001W, strain dnm1, stronger effect = lower value 0.958 | S. cerevisiae deletion strains, locus YLL026W, stronger effect = lower value 0.998 | S. cerevisiae deletion strains, locus YLL041C, strain sdh2, stronger effect = lower value 0.987 | S. cerevisiae deletion strains, locus YLR027C, strain aat2, stronger effect = lower value 0.997 | S. cerevisiae deletion strains, locus YLR039C, strain RIC1, stronger effect = lower value 1.03 | S. cerevisiae deletion strains, locus YLR058C, strain SHM2, stronger effect = lower value 1.01 | S. cerevisiae deletion strains, locus YLR102C, strain apc9, stronger effect = lower value 1.02 | S. cerevisiae deletion strains, locus YLR113W, strain HOG1, stronger effect = lower value 0.942 | S. cerevisiae deletion strains, locus YLR221C, strain rsa3, stronger effect = lower value 0.979 | S. cerevisiae deletion strains, locus YLR258W, strain gsy2, stronger effect = lower value 0.994 | S. cerevisiae deletion strains, locus YLR262C, strain YPT6 (second series), stronger effect = lower value 0.966 | S. cerevisiae deletion strains, locus YLR262C, strain YPT6, stronger effect = lower value 1.07 | S. cerevisiae deletion strains, locus YLR268W, strain sec22, stronger effect = lower value 1.01 | S. cerevisiae deletion strains, locus YLR320W, strain mms22, stronger effect = lower value 0.961 | S. cerevisiae deletion strains, locus YLR330W, strain CHS5, stronger effect = lower value 1.01 | S. cerevisiae deletion strains, locus YLR342W, strain FKS1 (second series), stronger effect = lower value 1 | S. cerevisiae deletion strains, locus YLR342W, strain FKS1, stronger effect = lower value 0.976 | S. cerevisiae deletion strains, locus YLR357W, strain rsc2, stronger effect = lower value 0.967 | S. cerevisiae deletion strains, locus YLR370C, strain arc18, stronger effect = lower value 0.98 | S. cerevisiae deletion strains, locus YLR371W, strain rom2, stronger effect = lower value 1.02 | S. cerevisiae deletion strains, locus YLR384C, strain iki3, stronger effect = lower value 0.965 | S. cerevisiae deletion strains, locus YLR418C, strain cdc73, stronger effect = lower value 1.02 | S. cerevisiae deletion strains, locus YML016C, strain PPZ1, stronger effect = lower value 1 | S. cerevisiae deletion strains, locus YML032C, strain rad52, stronger effect = lower value 1.01 | S. cerevisiae deletion strains, locus YML120C, strain ndi1, stronger effect = lower value 0.984 | S. cerevisiae deletion strains, locus YML124C, strain tub3, stronger effect = lower value 1.01 | S. cerevisiae deletion strains, locus YMR058W, strain fet3, stronger effect = lower value 0.985 | S. cerevisiae deletion strains, locus YMR078C, strain ctf18, stronger effect = lower value 1.01 | S. cerevisiae deletion strains, locus YMR125W, strain sto1, stronger effect = lower value 0.981 | S. cerevisiae deletion strains, locus YMR129W, stronger effect = lower value 0.99 | S. cerevisiae deletion strains, locus YMR205C, strain PFK2, stronger effect = lower value 0.959 | S. cerevisiae deletion strains, locus YMR223W, strain ubp8, stronger effect = lower value 1.02 | S. cerevisiae deletion strains, locus YMR231W, strain pep5, stronger effect = lower value 0.981 | S. cerevisiae deletion strains, locus YMR307W, strain GAS1, stronger effect = lower value 1.09 | S. cerevisiae deletion strains, locus YNL067W, strain RPL9B, stronger effect = lower value 1 | S. cerevisiae deletion strains, locus YNL071W, strain lat1, stronger effect = lower value 0.987 | S. cerevisiae deletion strains, locus YNL128W, strain TEP1, stronger effect = lower value 1.03 | S. cerevisiae deletion strains, locus YNL153C, strain GIM3, stronger effect = lower value 1.05 | S. cerevisiae deletion strains, locus YNL183C, strain NPR1, stronger effect = lower value 0.928 | S. cerevisiae deletion strains, locus YNL197C, strain WHI3, stronger effect = lower value 1.01 | S. cerevisiae deletion strains, locus YNL209W, strain ssb2, stronger effect = lower value 0.988 | S. cerevisiae deletion strains, locus YNL224C, strain SQS1, stronger effect = lower value 1.01 | S. cerevisiae deletion strains, locus YNL233W, strain BNI4, stronger effect = lower value 1 | S. cerevisiae deletion strains, locus YNL248C, strain rpa49, stronger effect = lower value 0.982 | S. cerevisiae deletion strains, locus YNL250W, strain rad50, stronger effect = lower value 1.01 | S. cerevisiae deletion strains, locus YNL271C, strain bni1, stronger effect = lower value 1.02 | S. cerevisiae deletion strains, locus YNL298W, strain CLA4, stronger effect = lower value 1.02 | S. cerevisiae deletion strains, locus YNL307C, strain MCK1, stronger effect = lower value 1.02 | S. cerevisiae deletion strains, locus YNL322C, strain KRE1 (second series), stronger effect = lower value 0.978 | S. cerevisiae deletion strains, locus YNL322C, strain KRE1, stronger effect = lower value 0.995 | S. cerevisiae deletion strains, locus YNR049C, strain mso1, stronger effect = lower value 0.986 | S. cerevisiae deletion strains, locus YNR052C, strain pop2, stronger effect = lower value 1.03 | S. cerevisiae deletion strains, locus YOL006C, strain TOP1, stronger effect = lower value 1.02 | S. cerevisiae deletion strains, locus YOL012C, strain htz1 1.78 | S. cerevisiae deletion strains, locus YOL147C, strain pex11, stronger effect = lower value 1.01 | S. cerevisiae deletion strains, locus YOR001W, strain rrp6, stronger effect = lower value 1.01 | S. cerevisiae deletion strains, locus YOR061W, strain CKA2, stronger effect = lower value 1.01 | S. cerevisiae deletion strains, locus YOR069W, strain VPS5, stronger effect = lower value 1 | S. cerevisiae deletion strains, locus YOR070C, strain gyp1, stronger effect = lower value 0.994 | S. cerevisiae deletion strains, locus YOR080W, strain dia2, stronger effect = lower value 0.984 | S. cerevisiae deletion strains, locus YOR083W, strain WHI5 (second series), stronger effect = lower value 1.02 | S. cerevisiae deletion strains, locus YOR083W, strain WHI5, stronger effect = lower value 0.953 | S. cerevisiae deletion strains, locus YOR106W, strain vam3, stronger effect = lower value 0.971 | S. cerevisiae deletion strains, locus YOR136W, strain idh2, stronger effect = lower value 1.01 | S. cerevisiae deletion strains, locus YOR144C, strain elg1, stronger effect = lower value 1.01 | S. cerevisiae deletion strains, locus YOR184W, strain ser1, stronger effect = lower value 1.02 | S. cerevisiae deletion strains, locus YOR231W, strain MKK1, stronger effect = lower value 0.972 | S. cerevisiae deletion strains, locus YOR265W, strain rbl2, stronger effect = lower value 0.989 | S. cerevisiae deletion strains, locus YOR270C, strain vph1, stronger effect = lower value 0.965 | S. cerevisiae deletion strains, locus YOR290C, strain snf2, stronger effect = lower value 0.985 | S. cerevisiae deletion strains, locus YOR316C, strain cot1, stronger effect = lower value 1.01 | S. cerevisiae deletion strains, locus YPL051W, strain arl3, stronger effect = lower value 0.98 | S. cerevisiae deletion strains, locus YPL055C, strain LGE1, stronger effect = lower value 1.03 and 1.01 | S. cerevisiae deletion strains, locus YPL078C, strain atp4, stronger effect = lower value 0.966 | S. cerevisiae deletion strains, locus YPL106C, strain sse1, stronger effect = lower value 0.965 | S. cerevisiae deletion strains, locus YPL240C, strain hsp82, stronger effect = lower value 0.999 | S. cerevisiae deletion strains, locus YPL256C, strain CLN2, stronger effect = lower value 1 | S. cerevisiae deletion strains, locus YPR119W, strain clb2, stronger effect = lower value 1.01 | S. cerevisiae deletion strains, locus YPR141C, strain kar3, stronger effect = lower value 1.01 | S. cerevisiae deletion strains, locus YPR163C, strain tif3, stronger effect = lower value 1.01 | S. cerevisiae deletion strains, locus YPR167C, strain met16, stronger effect = lower value 1.01 | S. cerevisiae deletion strains, strain wtn01, stronger effect = lower value 1.01 | S. cerevisiae strains, strain wild type, stronger effect = lower value 1.01
